For eight compounds, Potency and activity (max response) results are on record in PubChem BioAssay (NCATS).

The nature of assay [1]: Viability qHTS for spleen associated tyrosine kinase inhibitor (SYKi) naive MV4-11 cells (AID 1963823). Also: nearly all actives have a fitted effect of over 40% in size. An outline of the steps:
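SYK inhibitor-naive MV4-11 cells, 500 per well, exposed to compounds for 72 hr at 37 C, 5% CO2. Viability read as CellTiter-Glo luminescence after 10 min at room temperature.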
(qHTS replaces the single test concentration by a dilution series.)

Assay [2] is described as follows: Viability qHTS for spleen associated tyrosine kinase inhibitor (SYKi) drug resistant MV4-11 cells (AID 1963824). Also: nearly all actives have a fitted effect of over 35% in size. The procedure, abridged: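 SYK-inhibitor-resistant MV4-11 AML cells were seeded at 500 per well onto compound and cultured 72 hours (37 °C, 5% CO2). CellTiter-Glo was then added, and after 10 min at room temperature, luminescence gave viability.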
The nature of assay [3]: Cellular viability qHTS for adrenocortical cancer (ACC) cell line SW-13 (AID 1963989). Also: nearly all actives have a fitted effect of over 65% in size.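 As to activity (max response): cells grown in serum-free medium with ITS supplement; % is scaled to controls: 0 for no effect and ±100 for the full control effect.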 The conditions noted are these: SW-13 ACC cells viability, CellTiter-Glo, 48 h; activity (max response): stronger effect = lower value. The procedure, abridged: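 Compound titrations (up to 46 uM final, in DMSO) were applied to SW-13 cells for 48 h at 37C/5% CO2. Reading used CellTiter-Glo after 20 min at room temperature; fitted curves yielded IC50 and efficacy.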

“And” between values parts separate entries of the source, which are not always exact repeats. Equal values may be shown once. Records with an inconclusive call do not appear. Unmarked numbers belong to inactive results. The source made the active and inactive calls. Calls follow the shape of the dose curve; as a rule, active = well fitted curve in the direction sought with a large enough effect; inconclusive = small, poorly fitted or top-dose-only effect, or another doubt; inactive = no such curve, though single readings can be large; an effect the other way counts as inactive or inconclusive.
Potency is read from the fitted curve at half-maximal effect.

As to `CCc1cc(/C(C)=N/OCc2ccc(C3CCCCC3)c(C(F)(F)F)c2)ccc1CN1CC(C(=O)O)C1`, the Potency is 18.6 µM (active) in assay [1] and 14.8 µM (active) in assay [2]. Also, the activity (max response) in assay [3] is -17.6%.
Consider `Cc1cc(C(=O)Nc2cc(Nc3ccc4c(/C=C/c5ccccn5)n[nH]c4c3)ccc2F)n(C)n1`, for which the Potency in assay [1] is 9.2 µM (active) and 5.25 µM (active); in assay [2] it was 9.2 µM (active) and 5.25 µM (active); in assay [3], 22.4 µM (active).
For `CCn1c(N)c(C(=O)NC)c(=O)c2ccc(C#CC(C)(O)COC)nc21` (centres undefined), the values for the Potency in assay [1] and in assay [2] were 4.17 µM (active) and 4.11 µM (active), respectively. Moreover, the activity (max response) in assay [3] is 12.5%.
Consider `Cc1cc(CS(=O)(=O)c2ccccc2)cc(OCc2ccc(CN3CCC[C@@H]3CO)cc2)c1`, for which the Potency was 16.6 µM (active) in assay [1], 16.6 µM (active) in assay [2] and 28.2 µM (active) in assay [3].
On to `Cc1ncc(NC(=O)c2cccc(C(F)(F)F)c2)cc1-c1cnc(OC2CCOCC2)c(N2CCOCC2)c1`, for which the Potency in assay [1] was 6.61 µM (active); in assay [2], 5.9 µM (active); in assay [3], 22.4 µM (active).
Regarding `C[C@H]1C[C@H]2[C@@H]3CCC4=CC(=O)C=C[C@]4(C)[C@@]3(Cl)[C@@H](O)C[C@]2(C)[C@@]1(O)C(=O)CO`, the Potency is 21.1 µM (active) in assay [1] and 13.3 µM (active) in assay [2]. The activity (max response) in assay [3] was -3.23%.
In the case of `C=CCc1cccc(/C=N/NC(=O)CN2CCN(Cc3ccccc3)CC2)c1O`, the Potency in assay [1] is 7.42 µM (active); in assay [2], 6.61 µM (active); in assay [3] it was 8.91 µM (active).
For `CC(C)(C)c1[nH]cnc1/C=c1\[nH]c(=O)/c(=C/c2ccccc2)[nH]c1=O` the same measures were 0.0833 µM (active), 0.0934 µM (active) and 0.0398 µM (active).
